For the assay, the system named is MDA-MB-468 breast. Kind of assay: NCI-60 one-dose screen, 48 h (100 = growth as untreated, 0 = no growth, -100 = all killed). Particulars: 10 µM unless noted.

The panel holds about 83,000 compounds, 20% with a hit somewhere; the sample as a whole holds those more often.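 Plates (96-well) were seeded with cells, treated with compound at one concentration, and incubated for 48 hours before percent growth was determined.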 Unmarked numbers belong to inactive results. Calls of active or inactive are those of the source. The calls were made as follows: active = growth percent below 10; inactive = the rest.

Regarding `COc1ccc(-c2nc3sccn3c2-c2cc(-c3cc(OC)c(OC)c(OC)c3)on2)cc1`, the growth is 100%.

Consider `NS(=O)(=O)c1ccc(-n2cc(-c3cccc(NC(=O)c4ccc(N5CCOCC5)c(C(F)(F)F)c4)c3)nn2)cc1`, for which the growth was 36.7%.

As to `COc1cccc(NCc2nnc(Nc3ccc(Cl)cc3)c3ccccc23)c1`, the growth was -21.9% (active).

`COc1ccc(C(=O)C2OC3=C(C(=O)CC(C)(C)C3)C2c2cccc(Oc3ccccc3)c2)cc1` (stereo unspecified): the growth was 94.3%.

Regarding `O=S(=O)(O)CCI`, the growth is 91.8%.

For the compound `O=C1NC2(Nc3ccccc31)C(=O)Nc1c(Cl)cc(Cl)cc12` (stereo unspecified), the growth is 112%.

For the compound `COc1ccc(OC)c(CCn2cncc2-c2c[nH]c3ccc(Cl)cc23)c1`, the growth is -14.9% (active).

In the case of `CCCCCCCCO`, the growth was 98.9%.

In the case of `O=c1[nH]c2ccccc2n1C1CCN(CCOc2ccccc2)CC1`, the growth was 78.9%.

For `COc1ccc(C2=NN(C(=O)c3ccc(S(C)(=O)=O)cc3)C(c3ccc(OC)c(OC)c3)C2)c(OC)c1` (stereo unspecified), the growth was 87%.

In the case of `COc1cc(NC(=O)c2cncnc2Nc2ccc3c(ccn3Cc3ccccn3)c2)cc(OC)c1`, the growth is 15.6%.

In the case of `Oc1ccc2ccccc2c1N=Nc1nccs1`, the growth is -48.6% (active).

With `CNC(=O)c1cc(Oc2ccc3nc(NC(=O)c4ccc(CN5CCN(C)CC5)c(C(F)(F)F)c4)sc3c2)ccn1`, the growth is 52.1%.

Consider `CCOC(=O)c1cc(C#N)n2ncc3ccccc3c12`, for which the growth is 87.9%.

Regarding `CSc1nc(N)c(N=Nc2ccc(S(=O)(=O)Nc3nnc(C)s3)cc2)c(=O)[nH]1`, the growth is 93.4%.

Regarding `CC/C=C/C/C=C/C/C=C/C/C=C/C/C=C/C/C=C/CCC(=O)Nc1ccn([C@@H]2O[C@H](CO)[C@@H](O)C2(F)F)c(=O)n1`, the growth was 21.5%.

As for `Cc1ccc2c(n1)C(=O)C(Cl)=C(Nc1cc(C(F)(F)F)cc(C(F)(F)F)c1)C2=O`, the growth is 32.5%.

For `CCCCn1sc(=O)n(Cc2ccc(CNC(=O)OCc3ccc4c(Br)cc(Br)c(O)c4n3)cc2)c1=O`, the growth was 27.3%.

With `[O-]/[N+](=C\c1ccccc1)CC1(O)CCCCC1`, the growth was 108%.

Consider `Nc1ccc(-c2cc3c(NCc4ccccc4)ncnc3s2)cc1`, for which the growth is 4.36% (active).

On to `COc1ccc(/C=C/c2nc(Nc3ccc(S(=O)(=O)Nc4nc(C)cc(C)n4)cc3)c3ccccc3n2)cc1`, for which the growth was 24%.

With `COc1cnc2c(c1)C(=O)c1c-2n(CCCN2CCOCC2)c(=O)c2cc(Cl)ccc12`, the growth was -1.98% (active).

Regarding `O=C(Nn1c2c(sc1=NC1CC1)C(=O)c1ccccc1C2=O)c1cc2ccc1CCc1ccc(cc1)CC2`, the growth is 32.4%.

With `Cc1ccc(C(=O)Nc2ccc(CN3CCN(C)CC3)c(C(F)(F)F)c2)cc1C#Cc1cnc(N)c2ccccc12`, the growth is -61.7% (active).

Take `COc1ccc(Nc2[nH]n3c(=O)cc(-c4ccccc4)nc3c2C(=O)Nc2ccc(C)cc2)c(OC)c1`: the growth is 58.6%.

Turning to `N/C(=N\OC(=O)c1ccccc1)C(C(=O)NOC(=O)c1ccccc1)C1CCCCC1` (stereo unspecified), the growth is 80.8%.

Take `CCCCn1c(=O)[nH]c(N)c(C(c2ccc(F)cc2)c2c(N)[nH]c(=O)n(CCCC)c2=O)c1=O`: the growth was 51.2%.

For the compound `Cc1cc2c(F)c(Oc3ncnn4cc(OC[C@@H](C)OC(=O)[C@H](C)N)c(C)c34)ccc2[nH]1`, the growth is 71.5%.

In the case of `CN(C)CCNc1nc2c3cc(Cl)ccc3nn2c2ccccc12`, the growth is 74.2%.

Turning to `Cc1ccc2c3c(c(=O)[nH]c2c1)C1(C(C#N)=C(N)O3)c2cc(Br)ccc2-c2ccc(Br)cc21`, the growth is 6.75% (active).

As for `CCOC(=O)c1ccc(-c2ccc3cc(OC)ccc3c2)nc1C`, the growth was 119%.

As to `Cc1nc2cc(-c3nn(C(C)C)c4ncnc(N)c34)ccc2o1`, the growth was -37.7% (active).

For `N/C(=N\O)c1ncc(-c2ccc(C(F)(F)F)cc2)c(NC2CCCCCC2)n1`, the growth is -20.4% [100 µM] (active).

`O=C(Nc1ccccc1)c1cc2ccccc2s1`: the growth is 89.1%.

In the case of `CCOC(=O)Nc1cccc(-n2cnc3cc(-c4ccc(O)cc4)ccc32)c1`, the growth was 20.4%.

Turning to `COc1cc(Cn2c(SCC(=O)Nc3cc(OC)c(OC)c(OC)c3)nc3ccccc3c2=O)cc(OC)c1OC`, the growth was 72.7%.

On to `COC(=O)[C@H](C)NC(=O)[C@@H](OC)[C@@H]1Cc2cc3cc(OC4CC(OC5CC(O)C(O)C(C)O5)C(O)C(C)O4)c(C)c(O)c3c(O)c2C(=O)[C@H]1OC1CC(OC2CC(OC3CC(C)(O)C(O)C(C)O3)C(O)C(C)O2)C(O)C(C)O1` (stereo partly specified), for which the growth is -36.2% (active).

Turning to `COC(=O)/C=C1/CCC2C3CCC4=CC(=O)C(Br)CC4(C)C3C(=O)CC12C` (stereo unspecified), the growth was 13.9%.

Turning to `CN(C)c1ccc(C2CC(c3ccccc3)=NN2/C=C2\SC(=O)NC2=O)cc1` (stereo unspecified), the growth is 100%.

Turning to `O=C(c1ccccc1)N(CCCCl)C(=O)N(CCCCl)C(=O)c1ccccc1`, the growth was 94.2%.

For `NC(=O)NC1(C(=O)O)CCCC1`, the growth was 119%.

On to `COc1cc2nc(N3CCCC3)nc(NCc3ccccc3)c2cc1OC`, for which the growth is 45.2%.

As to `O=C1Nc2ccccc2/C1=C/c1ccc(CO)n1-c1ccc(Cl)cc1`, the growth was 27.8%.

For `C=C(C)[C@@H]1CC[C@]2(C(=O)O)CC[C@]3(C)[C@H](CC[C@@H]4[C@@]5(C)C[C@@H](CC#Cc6ccc(Cl)cc6)C(=O)C(C)(C)[C@@H]5CC[C@]43C)[C@@H]12`, the growth was 16.9%.

Take `CCn1cc2c(cc1=O)-c1nc3ccccc3c3ccnc(c13)C2=O`: the growth is 72.3%.

With `NC(=O)CC(NC(=O)COc1ccc(Cl)cc1Cl)C(=O)O` (stereo unspecified), the growth was 108%.

In the case of `CC(C)c1ccc(/C=N/N=C(N)N)cc1`, the growth is 35.3%.

For `C/C(=C\C(=O)c1ccc(Cl)cc1)c1ccc(Cl)cc1`, the growth was 5.65% (active).

`OCc1cnccc1NCCCOc1ccccc1`: the growth was 94.4%.

As for `Cn1ccnc1C(=O)/C=C/c1ccc(NC(=O)c2c(F)c(F)c(F)c(F)c2F)cc1`, the growth is 92.1%.

Consider `COCc1nc2ccccc2[nH]1`, for which the growth is 102%.

`CCN1C(=O)N(CC)C2SC(N/N=C/c3ccc(F)cc3)=NC21` (stereo unspecified): the growth is 36.8%.

Turning to `Nc1ccc2c(c1)C1(CCC2)NC(=O)NC1=O` (stereo unspecified), the growth was 97.4%.

Take `OC[C@H]1OC([S-])[C@H](O)[C@@H](O)[C@@H]1O.[Au+]` (stereo partly specified): the growth was 90.7%.

For the compound `CCCc1n(Cc2ccc3ccccc3c2)c2ccccc2[n+]1Cc1ccc2ccccc2c1`, the growth is -44.7% (active).

With `CCOc1cc2c(Cl)ncnc2c(OCC)c1OCC`, the growth is -51.3% (active).

For the compound `O=C(NCCc1ccc(O)c(O)c1)C12CC3CC(CC(C3)C1)C2`, the growth was 87.4%.

For the compound `COC(=O)C(=[N+]=[N-])C(=O)c1ccc([N+](=O)[O-])o1`, the growth is 81.7%.

As to `O=C(O)C1[S][Sb]([CH](C(=O)O)[CH](C(=O)O)[Sb]2[S]C(C(=O)O)C(C(=O)O)[S]2)[S]C1C(=O)O` (stereo unspecified), the growth is 81.6%.

On to `Cc1nc2ccc(Cl)cn2c1-c1nnc(SCc2ccc([N+](=O)[O-])cc2)o1`, for which the growth is 48.9%.

In the case of `Cc1cc(C(NC(=O)CCCCCNc2cccc3c2C(=O)N(C2CCC(=O)NC2=O)C3=O)c2cccnc2)c(O)c2ncccc12` (stereo unspecified), the growth was -8.72% (active).

Regarding `CN(C)Cc1cc(C(C)(C)CC(C)(C)C)ccc1O`, the growth was 100%.

Take `COc1ccc(C(=O)N2NC(=O)/C(=C/c3ccccc3F)N=C2c2ccccc2)cc1`: the growth was 105%.

With `O=C(O)c1cn(C2CC2)c2cc(N3CCN(Cc4cc(Cl)ccc4O)CC3)c(F)cc2c1=O`, the growth was 81.9%.

In the case of `CCN(CC)CCCCCCNc1ccnc2cc(Cl)ccc12`, the growth is 61.1%.

Regarding `CCCn1cnc2c(c1=N)C(c1ccc(Cl)cc1)c1sc3c(CC)cccc3c1O2` (stereo unspecified), the growth is 5.23% (active).

Regarding `Cn1cc(-c2csc(-c3c[nH]c4ccc(F)cc34)n2)c2cccnc21`, the growth is -22.7% (active).

Regarding `c1ccc(-c2nc3ccccc3s2)cc1`, the growth is 96.4%.

`CCCCN(CCCC)c1ccc(C(=N)c2ccc(N(C)C)cc2)cc1`: the growth was -76.5% (active).

`CCSc1cnnc2ccccc12`: the growth was 105%.

Consider `O=C1/C(=C/c2ccccn2)NC(=S)N1c1ccccc1Cl`, for which the growth is 36%.

With `COc1cc(C)cc2oc3oc(=N)c(C(=O)c4ccccc4)cc3c(=O)c12`, the growth is 108%.

For the compound `NC(=S)CN1CCOCC1`, the growth was 104%.

Regarding `COc1ccc(-n2c(N)c(-c3nc4ccccc4[nH]3)cc(C#N)c2=O)cc1`, the growth was 93.1%.

Regarding `N#CC1C(C#N)C2c3ccccc3C=CN2C1C(=O)c1ccc(Br)cc1` (stereo unspecified), the growth was 99.6%.

For `Cc1ccc(C(=O)Nc2ccccc2N)cc1`, the growth is 79.1%.

For the compound `O=C1COc2ccccc2C(=O)N1CCCCN1CCCCC1`, the growth is 76.3%.

With `O=C1Nc2ccccc2/C1=C/c1cn(CCCn2c3ccccc3c(=O)c3ccccc32)c2ccccc12`, the growth was 96.4%.

For the compound `COc1ccc(OC)c(NC(=O)c2sc3nc4c(cc3c2N)C(=O)CCC4)c1`, the growth was 37.5%.

With `Cn1cc(-c2csc(-c3cn(CCCN4CCOCC4)c4ccccc34)n2)c2cccnc21`, the growth was 65.1%.

With `CCN1C(=O)N(CC)C2C1NN=c1s/c(=C\c3cnc(C)n3C)c(=O)n12` (stereo unspecified), the growth was -12.2% (active).

On to `Nc1nc(Nc2ccccc2SSc2ccccc2Nc2nc(N)nc(-c3ccc(I)cc3)n2)nc(-c2ccc(I)cc2)n1`, for which the growth is 109%.

In the case of `CCCCCN(CCCCC)CCCNc1c2c(nc3ccc(Cl)cc13)CCCC2`, the growth is 8.01% (active).

For the compound `COc1ccc(/C=N/NC(=O)c2c(N)nn(C)c2Nc2ccccc2)cc1Oc1ccccc1`, the growth is 66.6%.

Consider `CN(C)C(=S)Sc1ccc([N+](=O)[O-])cc1[N+](=O)[O-]`, for which the growth was -78.7% (active).

Regarding `CCCCn1c(-c2ccc(C(=O)O/N=C(\N)c3ccc4c(c3)OCO4)cc2)nc(-c2ccccc2)c1-c1ccccc1`, the growth was 73.8%.
